Where “and” joins values, the source holds several entries; their conditions need not be identical. Equal entries are not always repeated. Records with an inconclusive call do not appear. A structure can be active in one record and inactive in another. Calls of active or inactive are those of the source. The call rests on the fitted dose curve; in most records, active means well fitted curve in the direction sought with a large enough effect in the repeat runs; inconclusive means weak or mixed curves; inactive means no such curve, though single readings can be large; an effect the other way counts as inactive or inconclusive.
Experiments:
[1] = qHTS RealTime-Glo MT Cell Viability Assay in HEK293 cells - 40 hour (AID 1224874); conditions: RealTime-Glo luminescence; max response: stronger effect = lower value; further: nearly all actives have a fitted effect of over 50% in size; further: potency means the concentration at half of the fitted maximal effect
Method in brief: (§1)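 Tox21 screen in HEK293 using RealTime-Glo MT chemistry, with cells and reagent co-dispensed. Luminescence proportional to viable cell number was captured at intervals during 40 h compound exposure at 37 C.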

[2] = A CellTox Green Cytotoxicity Assay to monitor cytotoxicity in HEK293 cells - 24 hour (AID 1224875); further: series mostly up to about 77 µM; nearly all actives have a fitted effect of over 45% in size
Method in brief: (§2)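 Seeding of HEK293 cells together with cytotoxicity dye preceded a 5 h incubation at 37 C/5% CO2. Test compounds in DMSO were then added and fluorescence monitored across 40 h.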

[3] = A CellTox Green Cytotoxicity Assay to monitor cytotoxicity in HepG2 cells - 16 hour (AID 1224876); further: nearly all actives have a fitted effect of over 45% in size; further: potency means the concentration at half of the fitted maximal effect
Method in brief: (§3)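 Nonlytic assay: viable cells exclude the dye, so fluorescence scales with cell death. HepG2 at 600 cells/well, compounds added after 5 h, signal read across 40 h.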

[4] = A CellTox Green Cytotoxicity Assay to monitor cytotoxicity in HepG2 cells - 24 hour (AID 1224878); further: nearly all actives have a fitted effect of over 45% in size; further: potency means the concentration at half of the fitted maximal effect
Method in brief: as §3

[5] = A CellTox Green Cytotoxicity Assay to monitor cytotoxicity in HepG2 cells - 40 hour (AID 1224879); further: nearly all actives have a fitted effect of over 40% in size; further: potency means the concentration at half of the fitted maximal effect
Method in brief: as §3

[6] = A CellTox Green Cytotoxicity Assay to monitor cytotoxicity in HEK293 cells - 32 hour (AID 1224881); further: nearly all actives have a fitted effect of over 40% in size; further: potency means the concentration at half of the fitted maximal effect
Method in brief: as §2

[7] = A CellTox Green Cytotoxicity Assay to monitor cytotoxicity in HepG2 cells - 0 hour (AID 1224882); further: nearly all actives have a fitted effect of over 35% in size; further: potency means the concentration at half of the fitted maximal effect
Method in brief: as §3

[8] = A CellTox Green Cytotoxicity Assay to monitor cytotoxicity in HepG2 cells - 32 hour (AID 1224883); further: nearly all actives have a fitted effect of over 50% in size; further: potency means the concentration at half of the fitted maximal effect
Method in brief: as §3

[9] = A CellTox Green Cytotoxicity Assay to monitor cytotoxicity in HEK293 cells - 8 hour (AID 1224884); further: nearly all actives have a fitted effect of over 35% in size; further: potency means the concentration at half of the fitted maximal effect
Method in brief: as §2

[10] = qHTS RealTime-Glo MT Cell Viability Assay in HepG2 cells - 16 hour (AID 1224885); further: nearly all actives have a fitted effect of over 50% in size
Method in brief: (§4)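 Compound treatment began 5 h after plating HepG2 cells (600/well) with NanoLuc luciferase and prosubstrate. Plates stayed at 37 C for 40 h; luminescence was captured at six time points, 0 h through 40 h.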

[11] = qHTS RealTime-Glo MT Cell Viability Assay in HEK293 cells - 24 hour (AID 1224886); further: nearly all actives have a fitted effect of over 50% in size; further: potency means the concentration at half of the fitted maximal effect
Method in brief: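 Quantitative high-throughput screen of the Tox21 10K library in HEK293: cells and RealTime-Glo reagents plated together, compound added at 5 h, luminescence monitored through 40 h at 37 C.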

[12] = qHTS RealTime-Glo MT Cell Viability Assay in HEK293 cells - 8 hour (AID 1224887)
Method in brief: as §1

[13] = qHTS RealTime-Glo MT Cell Viability Assay in HepG2 cells - 0 hour (AID 1224889); further: nearly all actives have a fitted effect of over 50% in size
Method in brief: as §4

[14] = qHTS assay to identify small molecule antagonists of the estrogen receptor alpha (ER-alpha) signaling pathway using the BG1 cell line in the presence of 0.1 nM 17-beta-estradiol - cell viability counter screen (AID 1259241); further: nearly all actives have a fitted effect of over 40% in size
Method in brief: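 VM7Luc4E2 cells (endogenous full-length ER-alpha, 4xERE-luciferase), cultured 5 days in charcoal-stripped serum, exposed to compounds with 0.1 nM 17beta-estradiol (final) for 22 hr at 37C. Viability read in same wells as live-cell protease fluorescence after 30 min.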

[15] = qHTS assay to identify small molecule antagonists of the androgen receptor (AR) signaling pathway using the MDA cell line in the presence of 0.5 nM R1881 - cell viability counter screen (AID 1259242); further: nearly all actives have a fitted effect of over 45% in size
Method in brief: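 R1881 at 0.5 nM final stimulated MDA-kb2 cells during 16 hr compound treatment at 37C. Cytotoxicity read: CellTiter-Fluor fluorescence after 30 min.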

[16] = biological target: Androgen receptor (Homo sapiens) (UniProt P10275); assay: qHTS assay to identify small molecule antagonists of the androgen receptor (AR) signaling pathway using the MDA cell line in the presence of 0.5 nM R1881 (AID 1259243); further: nearly all actives have a fitted effect of over 50% in size; further: potency means the concentration at half of the fitted maximal effect
Method in brief: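 We exposed MDA-kb2 cells to compounds under 0.5 nM R1881 stimulation for 16 hr at 37C and quantified MMTV-driven luciferase by luminescence.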

[17] = qHTS RealTime-Glo MT Cell Viability Assay in HEK293 cells - 0 hour (AID 1224880)
Method in brief: as §1

[18] = A CellTox Green Cytotoxicity Assay to monitor cytotoxicity in HEK293 cells - 16 hour (AID 1224888); further: nearly all actives have a fitted effect of over 35% in size
Method in brief: as §2

[19] = A CellTox Green Cytotoxicity Assay to monitor cytotoxicity in HepG2 cells - 8 hour (AID 1224890); further: nearly all actives have a fitted effect of over 45% in size; further: potency means the concentration at half of the fitted maximal effect
Method in brief: as §3

[20] = qHTS RealTime-Glo MT Cell Viability Assay in HepG2 cells - 32 hour (AID 1224877); further: nearly all actives have a fitted effect of over 55% in size
Method in brief: as §4
On the % scale 0 is the no-effect control and ±100 the full control effect.

Androgen receptor (Homo sapiens), sequence (P10275 whole entry, looked up): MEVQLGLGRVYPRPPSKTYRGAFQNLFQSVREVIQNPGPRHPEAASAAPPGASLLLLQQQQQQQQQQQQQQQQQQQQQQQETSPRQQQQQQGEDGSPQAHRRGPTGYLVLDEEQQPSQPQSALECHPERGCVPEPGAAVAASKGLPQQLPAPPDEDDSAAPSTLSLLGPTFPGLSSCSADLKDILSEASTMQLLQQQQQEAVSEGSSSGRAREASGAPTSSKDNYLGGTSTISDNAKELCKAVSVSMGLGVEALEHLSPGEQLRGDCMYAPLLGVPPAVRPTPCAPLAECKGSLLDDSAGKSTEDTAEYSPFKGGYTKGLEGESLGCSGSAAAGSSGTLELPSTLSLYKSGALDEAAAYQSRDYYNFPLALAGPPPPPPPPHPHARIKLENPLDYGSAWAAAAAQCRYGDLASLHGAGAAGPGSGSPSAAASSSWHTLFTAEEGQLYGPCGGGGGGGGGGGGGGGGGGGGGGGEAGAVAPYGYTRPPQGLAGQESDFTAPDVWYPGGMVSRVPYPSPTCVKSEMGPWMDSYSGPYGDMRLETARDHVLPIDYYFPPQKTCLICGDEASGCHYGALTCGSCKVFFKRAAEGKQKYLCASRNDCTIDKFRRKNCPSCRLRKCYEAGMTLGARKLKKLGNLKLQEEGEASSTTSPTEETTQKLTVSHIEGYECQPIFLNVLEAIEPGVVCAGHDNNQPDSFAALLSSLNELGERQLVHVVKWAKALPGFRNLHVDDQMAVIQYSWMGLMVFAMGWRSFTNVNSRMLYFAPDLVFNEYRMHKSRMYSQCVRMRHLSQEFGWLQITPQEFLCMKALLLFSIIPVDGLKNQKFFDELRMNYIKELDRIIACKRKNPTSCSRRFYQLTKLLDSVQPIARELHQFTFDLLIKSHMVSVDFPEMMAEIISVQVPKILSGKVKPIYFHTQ

O=NN1CCCCCCC1
inactive: max response [1] 6.51% and -7.12% | Potency [2] | Potency [3] | Potency [4] | Potency [5] | Potency [6] | Potency [7] | Potency [8] | Potency [9] | outcome [10] | Potency [11] | outcome [12] | outcome [13] | Potency [14] | outcome [15]

CCCC1COC(Cn2cncn2)(c2ccc(Cl)cc2Cl)O1 (centres undefined)
inactive: Potency [3] | Potency [4] | Potency [7] | Potency [9] | outcome [13] | Potency [14] | outcome [15]
active: Potency [1] 25 µM and 21.9 µM | Potency [11] 25 µM and 24.5 µM | Potency [16] 31.2 µM and 30.6 µM
49.9 µM (active) and inactive: Potency [6]

CCCCOC(=O)c1ccccc1C(=O)OCCCC
inactive: max response [1] -5.69% and -1.79% | Potency [2] | Potency [3] | Potency [4] | Potency [5] | outcome [17] | Potency [6] | Potency [7] | Potency [9] | Potency [11] | outcome [12] | Potency [18] | outcome [13] | Potency [19] | Potency [14] | outcome [15]

c1cc2c3c(cccc3c1)CC2
inactive: max response [1] 0.321% and -19.1% | Potency [3] | outcome [20] | Potency [4] | Potency [5] | outcome [17] | Potency [7] | Potency [11] | outcome [12] | outcome [13] | Potency [19] | Potency [14] | outcome [15] | Potency [16]
inactive and 49 µM (active): Potency [6] | Potency [9]

CCCCCCCCCCCC#N
inactive and 50.7 µM (active): Potency [5]
inactive and 40.3 µM (active): Potency [6] | Potency [19]
inactive and 45.2 µM (active): Potency [3] | Potency [4] | Potency [7] | Potency [8] | Potency [9]
inactive: max response [1] -12% and 12.1% | outcome [20] | outcome [17] | outcome [10] | Potency [11] | outcome [12] | outcome [13] | Potency [14] | outcome [15]

CCCN(CCC)N=O
inactive: max response [1] -0.648% and 5.21% | Potency [2] | Potency [3] | Potency [4] | Potency [5] | outcome [17] | Potency [6] | Potency [7] | Potency [9] | outcome [10] | Potency [11] | outcome [12] | Potency [18] | outcome [13] | Potency [19] | Potency [14] | outcome [15]

Cn1cc(-c2ccccc2)c(=O)c(-c2cccc(C(F)(F)F)c2)c1
inactive: Potency [2] | Potency [3] | outcome [20] | Potency [4] | Potency [5] | Potency [6] | Potency [7] | Potency [9] | outcome [10] | Potency [11] | outcome [12] | Potency [19] | Potency [14] | outcome [15]

CNC(=O)Oc1ccccc1OC(C)C
inactive: max response [1] 0.581% and -1.94% | Potency [2] | Potency [3] | Potency [4] | Potency [5] | Potency [6] | Potency [7] | Potency [8] | Potency [9] | Potency [11] | outcome [12] | Potency [18] | outcome [13] | Potency [14] | outcome [15]

CC(C)NC(=O)N1CC(=O)N(c2cc(Cl)cc(Cl)c2)C1=O
inactive: Potency [2] | Potency [3] | outcome [20] | Potency [4] | Potency [5] | Potency [6] | Potency [7] | Potency [9] | Potency [11] | outcome [12] | Potency [18] | outcome [13] | Potency [19] | Potency [14] | outcome [15]

CC(C)C1(C)N=C(c2nc3ccccc3cc2C(=O)O)NC1=O (centres undefined)
inactive: max response [1] 4.12% and 2.1% | Potency [2] | Potency [3] | Potency [4] | Potency [5] | outcome [17] | Potency [6] | Potency [7] | Potency [9] | outcome [10] | Potency [11] | outcome [12] | Potency [18] | outcome [13] | Potency [14] | outcome [15]

[O-][Cl+2]([O-])O
inactive: max response [1] 11.8% and -2.78% | Potency [2] | Potency [3] | Potency [4] | Potency [5] | Potency [6] | Potency [7] | Potency [8] | Potency [9] | outcome [10] | Potency [11] | outcome [12] | Potency [18] | outcome [13] | Potency [14] | outcome [15]

Cc1ccccc1O
inactive: max response [1] 2.91% and -0.867% | Potency [2] | Potency [3] | Potency [4] | Potency [5] | outcome [17] | Potency [6] | Potency [7] | Potency [9] | outcome [10] | Potency [11] | outcome [12] | outcome [13] | Potency [19] | Potency [14] | outcome [15]

O=NN1CCCC1
inactive: max response [1] -15.8% and -5.95% | Potency [2] | outcome [20] | Potency [6] | Potency [7] | outcome [10] | Potency [11] | outcome [12] | outcome [13] | Potency [14] | outcome [15]
inactive and 21.9 µM (active): Potency [9]
inactive and 38.9 µM (active): Potency [19]
57.5 µM (active) and inactive: Potency [5]

Nc1ccccc1C(=O)O
inactive: max response [1] 10.4% and 8.34% | Potency [2] | Potency [3] | Potency [4] | Potency [5] | outcome [17] | Potency [6] | Potency [7] | Potency [9] | outcome [10] | Potency [11] | outcome [12] | outcome [13] | Potency [19] | Potency [14] | outcome [15]

From PubChem BioAssay (Tox21)
